# Compound activity (PubChem)
# NadD block: blocks S. aureus nicotinate mononucleotide adenylyltransferase; 0.78% of 360,000 active; purified NadD enzyme, colorimetric absorbance read-out; AID 602399; inhibition, % at 20 µM; in the data active = inhibition above about 26%
# GRIN3A LBD mod: modulators (binders) of human NR3A ligand-binding domain; NR3A LBD differential scanning fluorimetry, Tm shift; 0% = protein alone, 100% = glycine-bound protein; Tm shift relative to glycine control, % at 25 µM; 2.5% of 340,000 active;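 active = melting temperature shift of at least 10% of the positive control shift, at one fixed dose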
# Vif imaging: HIV Vif inhibition; HEK293T cells, Vif self-association by quenched fluorescence, imaging, 24 h; inhibition, % at 7.49 µM; 0.35% of 340,000 active; AID 602346; in the data active = inhibition above about 50%, passing the limit was not always enough
# SKN-1 inh: C. elegans SKN-1 inhibition. C. elegans VP596 Pgst-4::GFP/RFP ratio, acrylamide-induced, 24 h. 0.49% of 360,000 active. inhibition, % at 21.8 µM. AID 624304;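 active = interference check ratio from 0.5 to 1.5 plus GFP to RFP signal ratio inhibition reaching or exceeding a fixed threshold, cut at about 30% in these data, passing the limit was not always enough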
# SMARCA2 act: SMARCA2 function activation, primary screen | 1% of 370,000 active | activation, % at 9.1 µM | MG213 cells, MMTV-luciferase reporter, dexamethasone, overnight; in the data active = activation above about 7.8%;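 also: 0% = vehicle wells and 100% = reference activator wells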
# esBAF inh: blocks esBAF chromatin remodeling in mouse ES cells | Bmi1-luciferase knock-in reporter, 24 h; 100% = twice the neutral-well signal | reporter increase, % at 12.5 µM | 2% of 350,000 active | AID 602393; in the data active = activation above about 40%;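 also: 0% = median of the plate's neutral control wells and 100% = double that signal; a rise in the Bmi1 reporter signal indicates esBAF inhibition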
# An asterisk follows results filed as active; . = not tested or not shown. Most compounds without a hit are left out; they make up all but 5.2% or so of the library.
SMILES,NadD block,GRIN3A LBD mod,Vif imaging,SKN-1 inh,SMARCA2 act,esBAF inh
O=[N+]([O-])c1cccc2ccc(/C=C/c3ccc(Cl)cc3)nc12,11,21*,-1,39*,2,.
O=C(C[C@@H]1C[C@H]2c3cc(NC(=O)c4ccc5c(c4)OCO5)ccc3O[C@H]2[C@@H](CO)O1)NCc1cccnc1,.,.,.,.,.,-2
CCOCCCNC(=O)c1ccc(/C=C2\Oc3ccccc3N(C)C2=O)cc1,0,-1,-15,7,-4,72*
CCOc1ccc(OCCCC(=O)NCCc2ccc(OC)cc2)cc1,-4,34*,-1,5,-2,1
O=[N+]([O-])c1ccc(N/N=C/c2ccccc2)c(F)c1,-2,36*,-7,14,3,.
C[C@@H]1CN([C@@H](C)CO)C(=O)c2cc(C#CCN(C)C)cnc2O[C@H]1CN(C)C(=O)NC1CCCC1,.,.,.,.,.,2
COc1cc(COc2ccc(S(=O)(=O)N3CCOCC3)cc2[N+](=O)[O-])ccc1OC(F)F,-2,-1,57*,-12,-3,1
O=C(Nc1cnn(Cc2c(Cl)cccc2Cl)c1)c1ccc([N+](=O)[O-])cc1,-4,-14,14,8,-2,73*
COc1ccc(OC)c(NC(=O)c2ccc3c(=O)n(CCc4ccccc4)c(=S)[nH]c3c2)c1,26,15*,3,5,0,4
N=c1c(S(=O)(=O)c2ccccc2)cc2c(=O)n3ccccc3nc2n1C1CCCCC1,3,0,16,19,-3,1
COc1nc(C)ccc1-c1noc(-c2ccccn2)n1,-6,-1,-7,2,.,-26
O=C(C[C@H]1CC[C@@H]2[C@H](COC[C@@H](O)CN2S(=O)(=O)c2ccc(Cl)cc2)O1)N[C@@H]1CCN(Cc2ccccc2)C1,.,.,.,.,.,0
c1ccc(Cn2nnnc2C(c2cccs2)N2CCc3ccccc3C2)cc1 (stereo not given),-4,16*,.,4,.,7
CC(C)CC#Cc1cnc2c(c1)C(=O)N([C@H](C)CO)C[C@@H](C)[C@H](CN(C)C(=O)CN1CCOCC1)O2,.,.,.,.,.,1
N#CC12CCCCC1CC1CCCCC1(C#N)N2CCO (stereo not given),-5,-4,4,3,-2,-9
COc1cc(/C=N/NC(=O)CCC(=O)NC2CCCCC2)ccc1C,-1,3,51*,3,-1,.
COc1ccc(C(=O)c2sc(Nc3ccccc3)nc2N)cc1,-2,-7,-1,5,6,25
Cc1cc(N/C=C/C(=O)c2cccs2)ccc1F,-1,-29,29,21,4,69*
C/C=C/c1ccc([C@@H]2[C@@H](CN(CC)C(C)=O)N(S(C)(=O)=O)[C@H]2CO)cc1,.,.,.,.,.,-1
COc1cc(/C=N/Nc2nc3ccccc3s2)ccc1OC(=O)c1ccccc1F,11,-11,0,3,6,.
Nc1c(C(=O)Nc2ccc3c(c2)OCCO3)nnn1Cc1ccccc1Cl,-9,2,2,3,1,74*
Cc1ccccc1-c1nc(CS(=O)CC(=O)NCCc2ccc(Cl)cc2)c(C)o1 (stereo not given),1,489*,2,8,-2,-1
Cc1nnc(SCCn2c(N3CC(C)CC(C)C3)nc3c2c(=O)n(C)c(=O)n3C)s1 (stereo not given),0,0,9,41*,0,-12
NS(=O)(=O)c1ccc(CNC(=O)c2ccc(Cl)c(S(=O)(=O)NCc3ccccc3)c2)cc1,-2,-4,7,1,0,-8
Cc1ccc(C2(C)NC(=O)N(CC(=O)c3ccc4c(c3)OCCO4)C2=O)cc1 (stereo not given),-2,-2,13,5,1,6
COc1ccc(N=C2NN=C(c3ccc4c(c3)OCCO4)CS2)cc1,22,-1,-9,3,0,19
O=C(O)c1cccc(NS(=O)(=O)c2cc(S(=O)(=O)c3ccc(Cl)cc3)ccc2Cl)c1,-2,16*,-3,-2,-3,-4
OC(c1ccc(Cl)c(Cl)c1)c1ncc(-c2ccccc2F)[nH]1 (stereo not given),-4,.,-9,9,-3,10
C[C@@H]1CN([C@@H](C)CO)C(=O)c2cc(-c3cccc(F)c3)cnc2O[C@H]1CN(C)C,.,.,.,.,.,1
